# Screens (PubChem BioAssay)
# Most compounds without a hit are left out; they make up all but 11% or so of the library.
# OTUD3 block: human OTUD3 deubiquitinase inhibition; AID 1645858; 47,000 tested, 0.7% active; inhibition, % at 25 µM; purified OTUD3, Ub-rhodamine fluorescence, 2 h; Q5T2D3
# Target sequence (Q5T2D3 whole entry, looked up): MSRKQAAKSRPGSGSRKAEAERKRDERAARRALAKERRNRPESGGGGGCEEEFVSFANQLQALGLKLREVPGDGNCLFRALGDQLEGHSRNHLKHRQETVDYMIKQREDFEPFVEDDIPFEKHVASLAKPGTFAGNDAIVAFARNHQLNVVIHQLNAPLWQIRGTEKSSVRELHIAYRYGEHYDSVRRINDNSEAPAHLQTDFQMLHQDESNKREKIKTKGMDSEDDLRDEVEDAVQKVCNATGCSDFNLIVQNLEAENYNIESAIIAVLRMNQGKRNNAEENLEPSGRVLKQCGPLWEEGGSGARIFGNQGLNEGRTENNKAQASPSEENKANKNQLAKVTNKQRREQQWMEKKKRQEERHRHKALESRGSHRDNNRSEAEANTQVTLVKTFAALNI
# USP17 inh: inhibitors of human USP17 deubiquitinase; A8MUK1; purified USP17, Ub-rhodamine cleavage fluorescence, 3 h; inhibition, % at 50 µM; 47,000 tested, 6.5% active
# USP28 block: inhibitors of human USP28 deubiquitinase. Q96RU2. purified USP28, Ub-rhodamine cleavage fluorescence, 30 min. inhibition, % at 25 µM. 47,000 tested, 3% active
# USP30 block: human USP30 deubiquitinase inhibition | Q70CQ3 | purified USP30, Ub-rhodamine cleavage fluorescence | inhibition, % at 25 µM | 47,000 tested, 5.3% active | AID 1645860
# An asterisk follows results filed as active; / = no result given. Rule as the data show it: active = inhibition above about 30%; inactive = the rest.
SMILES,OTUD3 block,USP17 inh,USP28 block,USP30 block
COc1ccc(C2CC(=O)Nc3ccc4ccccc4c32)c(OC)c1OC (configuration not stated),11,37*,7,68*
Cc1ccc(NC(=O)c2cc(=O)n(C)c3c2c(=O)n(C)c(=O)n3C)cc1C,16,44*,7,-1
COc1ccccc1CNC(=O)C1CCCN(C(=O)c2cc(-c3cccnc3)n[nH]2)C1 (configuration not stated),0,/,-2,-1
O=C(Nc1cccc(Cl)c1)C1Oc2ccccc2NC1=O (configuration not stated),-2,16,19,11
COc1ccc(-n2nc(C(=O)NC3CCCCC3)cc2-c2cccnc2)cc1,-2,-8,0,3
O=C(Nc1cccc(-c2nc3cnccc3o2)c1)c1ccccc1F,-1,44*,/,/
CCOc1cccc(NC(=O)c2ccc(S(=O)(=O)N3CCc4ccccc4C3)cc2)c1,19,53*,21,41*
COc1cccc(CNC(=O)c2ccccc2OCc2ccccc2)c1,17,31*,19,41*
CCn1c(=O)c2ccccc2n(Cc2nc(-c3cccc(OC)c3)no2)c1=O,-1,5,-3,-39
O=[N+]([O-])c1cccc(CSc2nnc(/C=C/c3ccccc3)o2)c1,12,18,58*,26
COc1cccc(CNC(=O)CCCCCn2c(=O)[nH]c3ccccc3c2=O)c1,10,29,12,41*
O=c1[nH]c2nc(N3CCN(c4ccccn4)CC3)ncc2c(=O)n1Cc1ccccc1,7,13,14,21
O=C(Nc1cccnc1)c1ccc(Oc2ccccc2)cc1,3,-4,44*,19
CC(C)C[C@@H]1NC(=O)[C@H](Cc2ccccc2)N(C)C(=O)[C@H](C)NC(=O)c2ccccc2NC(=O)[C@H](Cc2ccc(O)cc2)N(C)C1=O,9,41*,15,19
Cn1nccc1C(=O)N[C@@H]1C[C@@H](Oc2ccccc2)[C@H](O)[C@H]1N1CCCCC1,8,2,2,0
COc1cc(OC)cc(-n2c(=O)c3ccccc3n(CC(=O)NCCC3=CCCCC3)c2=O)c1,11,29,-19,22
CCCCNc1ncnc2c1CN(C1CCCNCC1)C(=O)CN2C (configuration not stated),-6,-22,-3,-6
COc1ccccc1C(=O)Nc1sc2c(c1-c1nc3ccccc3[nH]1)CCCC2,-40,8,-19,-75
Cc1ccc(OC(=O)c2cn(-c3ccccc3)nc2-c2cccnc2)cc1,10,55*,-4,45*
COc1ccc(S(=O)(=O)c2ccc(NC(=O)c3cccc(Cl)c3)cc2C#N)cc1,-3,33*,-3,19
CCn1c(CNc2ccc(C)cc2)nnc1SCC(=O)Nc1ccccc1Cl,-15,-18,5,-31
CC1=C(c2ccc(F)cc2)S(=O)(=O)NC1=NCC(=O)Nc1ccc(F)cc1F,1,36*,2,54*
Cc1ccc(CNC(=O)Cc2nnc(-c3ccc4ncccc4c3)o2)cc1,-9,31*,11,-115
COc1ccc(-c2cc(C(=O)NCCC3=CCCCC3)nn2C2CCS(=O)(=O)C2)cc1 (configuration not stated),10,27,43*,17
Cc1cccc2c(=O)n(C)c(CCC(=O)NCc3cc(F)ccc3F)nc12,9,38*,9,45*
SMILES,OTUD3 block,USP17 inh,USP28 block,USP30 block
O=C(CN1C(=O)C2CCCC2=Nc2ccccc21)Nc1cc(F)ccc1F (configuration not stated),10,60*,9,6
Cc1cc(Cl)ccc1OCC(=O)Nc1ncccc1C,-12,-3,-4,-3
COc1cccc(CSC2=NS(=O)(=O)c3ccccc3N2)c1,8,4,8,8
CCn1c(NC(=O)c2cccnc2N2CCCC2)nc2ccccc21,-1,-7,0,3
COc1cccc(-n2ccc(=O)c(-c3nc(-c4cccc(C)c4)no3)n2)c1,2,0,1,-48
Cc1nc(SCC(=O)NC(C)c2ccccc2)c2oc3ccccc3c2n1 (configuration not stated),21,38*,1,0
Cc1cc(C(=O)Nc2ccc3c(c2)OCCO3)no1,0,-5,63*,0
COC(=O)c1ccc(C2c3[nH]c4ccccc4c3C[C@H]3C(=O)N(CCC4=CCCCC4)CC(=O)N23)cc1 (some centres not stated),-55,-60,-86,-272
Cc1cc(C)cc(NC(=O)CN2C(=O)CC(c3ccccc3)Sc3ccccc32)c1 (configuration not stated),21,27,33*,57*
COc1ccc(NCc2cc(=O)n3[nH]c(NCc4ccc(C(C)C)cc4)nc3n2)cc1,26,56*,20,16
Cc1cc2n(n1)CCCN2C(=O)CCC(=O)NCc1ccc2c(c1)OCO2,6,11,9,20
O=C(Cn1cncc(-c2nc(-c3ccccc3)cs2)c1=O)Nc1cc(F)ccc1F,-33,-40,-17,-137
CCC(=O)Nc1nc2cc(NC(=O)c3cc(OC)c(OC)c(OC)c3)ccc2s1,-32,-44,-23,-130
O=C(c1cc(C2CC2)nn1-c1ccccc1)N1CCN(c2ccc(O)cc2)CC1,-4,19,0,3
O=S(=O)(c1ccccc1)c1cnc2ccccc2c1N1CCCCC1,12,16,11,31*
O=S(=O)(c1ccccc1)c1nnn2c1nc(NCc1ccc(Cl)cc1)c1ccccc12,10,42*,9,19
COc1cccc(C(=O)Nc2cnc(N3CCN(C)CC3)nc2)c1,-9,-21,27,-24
O=C1[C@@H]2Cc3ccccc3CN2C(=O)N1c1cccc2ccccc12,10,9,13,33*
COc1cc(S(=O)(=O)N2CCC(c3nc4c(nnn4Cc4ccc(F)cc4)c(=O)[nH]3)CC2)ccc1-n1cnnn1,-11,32*,25,47*
CS(=O)(=O)c1cccc(C(=O)NCCCOc2ccccc2)c1,-2,-5,-5,-6
CC(C)C(Nc1ccc(C(F)(F)F)cc1Cl)C(=O)Nc1nc2ccccc2[nH]1 (configuration not stated),12,40*,24,37*
NC(=O)C1CCN(c2nc3ccc(-c4ccc(F)cc4)nc3s2)CC1,-13,-28,-26,-66
COc1ccc(C)cc1NC(=O)CN1CCC(Cc2ccccc2)CC1,16,21,2,18
COc1ccccc1CNC(=O)CCCCn1c(=O)c2ccccc2n(Cc2ccc(C)cc2)c1=O,22,38*,19,28
Cc1sc2ncnc(OCc3ccc([N+](=O)[O-])cc3)c2c1C,-15,-4,46*,-99
SMILES,OTUD3 block,USP17 inh,USP28 block,USP30 block
CCOc1cccc2nnc(NC(=O)Nc3ccccc3CC)n12,0,56*,10,54*
O=C(c1cnn2ccccc12)N1CCN(S(=O)(=O)/C=C/c2ccccc2)CC1,10,11,11,33*
COc1ccc(S(=O)(=O)N(Cc2cccnc2)Cc2cc3ccccc3[nH]c2=O)cc1,-11,-21,-15,-26
O=C(NCCc1ccccc1)c1nnn(Cc2cccc(Cl)c2)c1-n1cccc1,-26,15,78*,-41
O=C(c1cn2cc(Cl)ccc2n1)N1CCC(Cc2ccccc2)CC1,17,21,20,30*
COC(=O)c1ccccc1S(=O)(=O)N1CCN(Cc2nnnn2-c2ccccc2)CC1,3,3,1,4
COCCCn1c(C(=O)N(C)c2ccccc2)cc2c(=O)n(C)c(=O)n(C)c21,-7,7,-11,-7
